The compounds below were run on Bacillus 1 (Bacillus foraminis) (assay: relative growth (AUC of 72 h growth curve relative to DMSO control, dAUC) (ratio); higher = more growth (less inhibition), active = hit call of the paper). Conditions: 20 µM;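 active = growth AUC significantly below the DMSO wells by Dunnett test; inactive = the rest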.
Method: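 Environmental bacterial isolates (Iceland stream sediment and Silwood Park soil) and whole stream-sediment communities were grown in LB from a 1:100 dilution with each pesticide at 20 µM (1% DMSO). A600 was read hourly for 72 h and the area under a spline-fitted growth curve (AUC) was computed. dAUC is the mean AUC of 3 biological replicates divided by the mean AUC of the DMSO controls. Significance was tested by Dunnett's test against the DMSO control.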

Structure (SMILES) | relative growth
CCCN(CCC)C(=O)SCc1ccccc1 | 0.998 (inactive)
CN1COCN(Cc2cnc(Cl)s2)/C1=N\[N+](=O)[O-] | 1.02 (inactive)
CC1(C)CON(Cc2ccccc2Cl)C1=O | 1.03 (inactive)
Clc1ccc(C(c2ccc(Cl)cc2)C(Cl)(Cl)Cl)cc1 | 1.06 (inactive)
CSc1nnc(C(C)(C)C)c(=O)n1N | 0.94 (inactive)
CC(C)(C)c1ccc(CSc2cnn(C(C)(C)C)c(=O)c2Cl)cc1 | 1.03 (inactive)
O=C1C2(Cl)C3(Cl)C4(Cl)C(Cl)(Cl)C5(Cl)C3(Cl)C1(Cl)C5(Cl)C24Cl (stereo not given) | 0.959 (inactive)
O=C1c2ccccc2C(=O)N1SC(Cl)(Cl)Cl | 1.12 (inactive)
O=C(O)COc1ccc(Cl)cc1Cl | 1.09 (inactive)
OC(Cc1ccccc1Cl)(Cn1nc[nH]c1=S)C1(Cl)CC1 (stereo not given) | 0.988 (inactive)
C/C(=N\C#N)N(C)Cc1ccc(Cl)nc1 | 0.921 (inactive)
N#C/N=C1\SCCN1Cc1ccc(Cl)nc1 | 1.08 (inactive)
CC1=NNC(=O)N(/N=C/c2cccnc2)C1 | 1.16 (inactive)
CCc1cnc(C2=NC(C)(C(C)C)C(=O)N2)c(C(=O)O)c1 (stereo not given) | 1.11 (inactive)
CN(C)C(CSS(=O)(=O)O)CSS(=O)(=O)O | 1.07 (inactive)
Cc1cc(C)nc(Nc2ccccc2)n1 | 1.08 (inactive)
O=C(Nc1ccc(F)cc1F)c1cccnc1Oc1cccc(C(F)(F)F)c1 | 1.07 (inactive)
CC(C)CC(C)c1sccc1NC(=O)c1cn(C)nc1C(F)(F)F (stereo not given) | 0.959 (inactive)
Cc1c(COC(=O)[C@@H]2[C@H](/C=C(\Cl)C(F)(F)F)C2(C)C)cccc1-c1ccccc1 (racemic) | 0.976 (inactive)
CCc1cc(C)cc(CC)c1-c1c(OC(=O)C(C)(C)C)n2n(c1=O)CCOCC2 | 0.912 (inactive)

Structure (SMILES) | relative growth
CS(=O)(=O)c1ccc(C(=O)C2C(=O)CCCC2=O)c([N+](=O)[O-])c1 | 0.961 (inactive)
COP(=O)(NC(C)=O)SC (stereo not given) | 1.02 (inactive)
CCNc1nc(Cl)nc(NC(C)C)n1 | 0.997 (inactive)
CC(C)N(C(=O)COc1nnc(C(F)(F)F)s1)c1ccc(F)cc1 | 0.999 (inactive)
CCOCN(C(=O)CCl)c1c(C)cccc1CC | 1 (inactive)
COC(=O)Nc1nc2ccccc2[nH]1 | 1.1 (inactive)
CC(C)N1C(=O)c2ccccc2NS1(=O)=O | 1.01 (inactive)
C#CCN1C(=O)COc2cc(F)c(N3C(=O)C4=C(CCCC4)C3=O)cc21 | 1.14 (inactive)
Fc1ccc(Oc2ccnc3cc(Cl)cc(Cl)c23)cc1 | 1.04 (inactive)
COP(=O)(OC)OC=C(Cl)Cl | 0.941 (inactive)
Cc1cc(C(F)(C(F)(F)F)C(F)(F)F)ccc1NC(=O)c1cccc(I)c1C(=O)NC(C)(C)CS(C)(=O)=O | 1.16 (inactive)
CC1(C)C(C(=O)OC(C#N)c2cccc(Oc3ccccc3)c2)C1(C)C (stereo not given) | 0.917 (inactive)
CCCSP(=O)(OCC)Oc1ccc(Br)cc1Cl (stereo not given) | 1.07 (inactive)
CCC(=O)Nc1ccc(Cl)c(Cl)c1 | 0.957 (inactive)
O=C(NCCc1ncc(C(F)(F)F)cc1Cl)c1ccccc1C(F)(F)F | 0.999 (inactive)
CC1(C)C(C=C(Cl)Cl)C1C(=O)OCc1cccc(Oc2ccccc2)c1 (stereo not given) | 1.06 (inactive)
COC(=O)N(OC)c1ccccc1COc1ccn(-c2ccc(Cl)cc2)n1 | 1.06 (inactive)
CC(Oc1ccc(Oc2ncc(C(F)(F)F)cc2Cl)cc1)C(=O)O (stereo not given) | 1 (inactive)
CO/C=C(/C(=O)OC)c1ccccc1Oc1cc(Oc2ccccc2C#N)ncn1 | 1.03 (inactive)
CO/C=C(/C(=O)OC)c1ccccc1COc1cccc(C(F)(F)F)n1 | 1.05 (inactive)

From the supplement of paper PMC12067926
